SMN2 splice enh – SMN2 splice variant enhancement; AID 1458; HEK293 SMN2-luciferase splicing reporter, luminescence, 30-36 h; 2.8% of 210,000 active; Potency, µM (doses to about 46.1 µM), hits mostly activators; note: nearly all actives have a fitted effect of over 55% in size
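qHTS luciferase splicing reporter: luminescence rises when SMN2 exon 7 is included in transfected HEK293 cells. Compound exposure lasted 30-36 h at 37C, with 4.5 mM final sodium butyrate as control, followed by a ONE-Glo read.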
NPC1 promoter act – NPC1 promoter activation. Huh7 NPC1 promoter luciferase reporter, 24 h. Potency, µM (top dose mostly 9.22 µM), usual class: activators. 2.4% of 320,000 active; note: nearly all actives have a fitted effect of over 60% in size
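Huh7 reporter cells (NPC1 promoter driving luciferase) are dosed with compound for 24 h at 37 °C, 5% CO2; luciferase detection reagent is then added and luminescence measured after 10 min at ambient temperature.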
ELG1 DNA repair – blocks ELG1-dependent DNA repair in HEK293T cells | HEK293T ELG1-luciferase reporter, luminescence, 16 h; DNA damage induced by 5-fluorouridine | Potency, µM (titrated, usually from 46.1 µM), usual class: inhibitors | 2.3% of 330,000 active | AID 504467; note: nearly all actives have a fitted effect of over 55% in size
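Overnight (16 hr) co-exposure of 2,000 cells/well to 5-fluorouridine and compound at 37 °C preceded detection. Luciferase was quantified via ONE-Glo luminescence; loss of signal denotes inhibition.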
ELG1 genotox – genotoxicity induction in ELG1-luciferase HEK293T cells. HEK293T ELG1-luciferase reporter, luminescence, 16 h. Potency, µM (top dose mostly 46 µM), actives largely listed as activators. 1.3% of 330,000 active. AID 504466; note: nearly all actives have a fitted effect of over 60% in size
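Quantitative HTS format in 1536-well plates. HEK293T ELG1-luciferase reporter cells receive test compound and are incubated 16 hr at 37 °C, 5% CO2; ONE-Glo added, 30 min room temperature, then luminescence read.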
FLuc counter – firefly luciferase modulation, counter-screen for miR-21 project. P08659. purified FLuc, Km substrates, luminescence inhibition. Potency, µM (series often up to 57.5 µM), actives largely listed as inhibitors. 6.9% of 360,000 active; note: nearly all actives have a fitted effect of over 55% in size
Target sequence (P08659 whole entry, looked up): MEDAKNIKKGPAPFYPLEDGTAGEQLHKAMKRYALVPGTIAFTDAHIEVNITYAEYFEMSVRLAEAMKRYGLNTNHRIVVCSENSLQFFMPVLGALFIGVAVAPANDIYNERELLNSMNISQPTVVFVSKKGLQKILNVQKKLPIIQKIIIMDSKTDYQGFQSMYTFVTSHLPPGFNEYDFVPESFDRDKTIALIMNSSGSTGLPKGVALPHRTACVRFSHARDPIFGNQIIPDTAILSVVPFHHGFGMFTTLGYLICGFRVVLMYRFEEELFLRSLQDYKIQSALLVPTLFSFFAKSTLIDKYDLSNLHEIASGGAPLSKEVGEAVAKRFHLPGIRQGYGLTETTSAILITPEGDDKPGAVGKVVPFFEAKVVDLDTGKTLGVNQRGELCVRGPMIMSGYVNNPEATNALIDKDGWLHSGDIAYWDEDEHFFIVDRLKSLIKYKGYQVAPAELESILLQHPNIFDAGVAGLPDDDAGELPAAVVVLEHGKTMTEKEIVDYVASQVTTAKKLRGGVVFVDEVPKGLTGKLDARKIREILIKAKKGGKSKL
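Biochemical qHTS of compounds, final roughly 60 µM downward over six points, against 10 nM purified firefly luciferase using Km concentrations of substrates (10 uM D-luciferin, 10 uM ATP) in Tris acetate pH 7.5 buffer; luminescence output.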
Rab9 prom act – activators of Rab9 promoter | Huh7 Rab9 promoter-luciferase reporter, luminescence, 24 h | Potency, µM (titrated, usually from 9.22 µM), hits mostly activators | 2.8% of 320,000 active | AID 485297; note: nearly all actives have a fitted effect of over 60% in size
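Rab9 promoter-driven luciferase in stably transfected Huh7 cells; 1500 cells/well rested 2 h, exposed to compound in DMSO for 24 h at 37 °C, 5% CO2. Luminescence read 10 min after adding luciferase reagent at ambient temperature.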
Large screens that a line does not name were inactive. A selection: hits, their analogues and other compounds. The true share with any hit is near 9.4%. Calls come from the whole dose curve; as a rule, active = well fitted curve in the direction sought with a large enough effect; inconclusive = small, poorly fitted or top-dose-only effect, or another doubt; inactive = no such curve, though single readings can be large; an effect the other way counts as inactive or inconclusive.

CC(C)(C)C(=O)OCc1cn(-c2ccccc2)nn1	NPC1 promoter act inconclusive, ELG1 DNA repair inconclusive, FLuc counter inconclusive
CC1=C(C(=O)Nc2ccc(Cl)cc2)C(C(C)C)n2nc(SCc3ccc(Cl)cc3)nc2N1 (centres undefined)	none (no result: NPC1 promoter act, ELG1 DNA repair, ELG1 genotox, Rab9 prom act)
CCOc1ccc(CCn2c3c(c(=O)[nH]c2=O)C(NC(=O)c2ccccc2)(C(F)(F)F)C(=O)N3)cc1OCC (centres undefined)	none (no result: NPC1 promoter act, ELG1 DNA repair, ELG1 genotox, Rab9 prom act)
Cc1ccc2cc(NC(=O)c3ccccc3)ccc2n1	NPC1 promoter act 0.562µM, ELG1 DNA repair inconclusive, ELG1 genotox 1.83µM, FLuc counter 1.9µM, Rab9 prom act 0.398µM (no result: SMN2 splice enh)
O=c1cc(-c2ccc(C3CCCCC3)cc2)[nH][nH]1	FLuc counter 11µM
COc1ccc(-c2nnc(SCC(=O)Nc3sc4c(c3C#N)CCCC4)n2-c2ccccc2)cc1	none
COc1ccc(NC(=O)Cn2c(=O)oc3cc(S(=O)(=O)NCc4ccccc4)ccc32)c(OC)c1	none (no result: SMN2 splice enh, NPC1 promoter act, ELG1 DNA repair, ELG1 genotox, Rab9 prom act)
CC(C)(C)c1nnc(NC(=O)COc2ccc3c(c2)OCO3)s1	NPC1 promoter act 3.5µM, ELG1 DNA repair inconclusive, ELG1 genotox inconclusive, FLuc counter 12µM, Rab9 prom act inconclusive (no result: SMN2 splice enh)
COC(=O)c1cc(-c2ccc(C)o2)nc2ccccc12	FLuc counter 11µM
CC(=NCc1ccco1)c1c(C)[nH]n(-c2nc3ccccc3s2)c1=O	NPC1 promoter act inconclusive, ELG1 DNA repair inconclusive, ELG1 genotox 3.7µM, FLuc counter 7.6µM, Rab9 prom act inconclusive (no result: SMN2 splice enh)
COc1ccc(NC(=O)CCCn2c(=O)c3cccn3c3ccccc32)c(OC)c1	FLuc counter 0.85µM (no result: SMN2 splice enh, NPC1 promoter act, ELG1 DNA repair, ELG1 genotox, Rab9 prom act)
CC(C)(C)c1ccc(C(=O)NCC(=O)OCC(=O)Nc2nc(-c3ccc(F)cc3)cs2)cc1	ELG1 DNA repair inconclusive, FLuc counter 13µM
O=C(O)/C=C/c1cn(-c2ccccc2)nc1-c1ccccc1	FLuc counter 13µM (no result: SMN2 splice enh)
O=c1oc(-c2cc3ccccc3o2)nc2sc3c(c12)CCCC3	SMN2 splice enh inconclusive, NPC1 promoter act inconclusive, ELG1 DNA repair inconclusive, FLuc counter 2.4µM, Rab9 prom act inconclusive
O=c1[nH]c(=O)n(C2CCCCC2)c(O)c1C1=Nc2ccccc2SC(c2ccccc2)C1 (centres undefined)	none (no result: SMN2 splice enh, NPC1 promoter act, ELG1 DNA repair, ELG1 genotox, Rab9 prom act)
Nc1c(C(=O)NC2CCCC2)c2nc3ccccc3nc2n1N	FLuc counter 16.9µM (no result: SMN2 splice enh)
CCN(CC)C(=O)c1sc(NC(=O)c2ccncc2)c(C(=O)OC)c1C	none
C/C(=N\NC(=O)C(c1ccccc1)c1ccccc1)c1ccccn1	ELG1 genotox inconclusive
COc1ccc(-c2nc(C#N)c(NCCCn3ccnc3)o2)cc1OC	SMN2 splice enh 6.3µM, ELG1 DNA repair inconclusive, ELG1 genotox inconclusive, FLuc counter 15µM
Cc1ccnc(NC(=O)c2cccc(S(=O)(=O)N3CCN(c4ccccc4)CC3)c2)c1	ELG1 DNA repair inconclusive, ELG1 genotox inconclusive, FLuc counter 1.9µM, Rab9 prom act inconclusive (no result: SMN2 splice enh)
Cc1[nH]n(C(N)=S)c(=O)c1N=Nc1ccc(Br)cc1	NPC1 promoter act 3.55µM, ELG1 DNA repair inconclusive, ELG1 genotox inconclusive, FLuc counter 2.39µM, Rab9 prom act 2.82µM (no result: SMN2 splice enh)
Cc1cc(-n2cnc(-c3cn[nH]c3C)n2)no1	ELG1 DNA repair inconclusive (no result: SMN2 splice enh)
O=C(N/N=C/c1ccsc1)c1cc(-c2cccs2)nc2ccccc12	SMN2 splice enh inconclusive, ELG1 DNA repair inconclusive, FLuc counter 9.5µM
CCCN(CCC)S(=O)(=O)c1ccc(N2CCCCS2(=O)=O)cc1	none (no result: SMN2 splice enh, NPC1 promoter act, ELG1 DNA repair, ELG1 genotox, Rab9 prom act)
CCSc1nnc(NC(=O)c2ccc3c(c2)OCO3)s1	SMN2 splice enh 10µM, NPC1 promoter act 2.5µM, ELG1 DNA repair inconclusive, ELG1 genotox 2.1µM, FLuc counter 6.7µM, Rab9 prom act 1.6µM
COC(=O)[C@@]1(Cc2ccc(OC)cc2)[C@H]2c3cc(C(=O)N4CCCC4)n(CCc4ccc(OC)c(Br)c4)c3C[C@H]2CN1C(=O)c1ccccc1	none (no result: NPC1 promoter act, ELG1 DNA repair, ELG1 genotox, FLuc counter, Rab9 prom act)
COc1cccc(N/C=C/c2onc(C)c2[N+](=O)[O-])c1	SMN2 splice enh inconclusive, NPC1 promoter act inconclusive, ELG1 DNA repair inconclusive, ELG1 genotox inconclusive, Rab9 prom act 2.51µM

Screens as filed in PubChem BioAssay.
